High-throughput results: PubChem, several laboratories
This is a sample that favours compounds with a hit; in the whole collection about 3.8% have one here.
PrPC TRFRET – inhibitors of human cell surface prion protein PrPC, primary screen, cell-based, TR-FRET; Major prion protein (Homo sapiens), P04156; TR-FRET read-out; inhibition, % at 13.8 µM; 370,000 tested, 0.43% active; in the data active = inhibition above about 24%
GDH-TPI counter-1 – GDH-TPI coupling enzyme inhibitors, primary screen, artefact control for M. tuberculosis FBA inhibitor project, biochemical, absorbance, full deck | GDH-TPI coupled enzyme counterscreen, NADH absorbance | inhibition, % at 4.8 µM | 360,000 tested, 1.2% active; in the data active = inhibition above about 30%
FBA Mtb inh – Mtb FBA enzyme inhibitors, primary screen, biochemical, fluorescence, strain H37Rv; inhibition, % at 1 µM; AID 588726, 2011; Fructose-bisphosphate aldolase (Mycobacterium tuberculosis (strain ATCC 25618 / H37Rv)), …; purified M. tuberculosis FBA, fluorescence read-out; 360,000 tested, 2.3% active
Target sequence (P9WQA3 whole entry, looked up): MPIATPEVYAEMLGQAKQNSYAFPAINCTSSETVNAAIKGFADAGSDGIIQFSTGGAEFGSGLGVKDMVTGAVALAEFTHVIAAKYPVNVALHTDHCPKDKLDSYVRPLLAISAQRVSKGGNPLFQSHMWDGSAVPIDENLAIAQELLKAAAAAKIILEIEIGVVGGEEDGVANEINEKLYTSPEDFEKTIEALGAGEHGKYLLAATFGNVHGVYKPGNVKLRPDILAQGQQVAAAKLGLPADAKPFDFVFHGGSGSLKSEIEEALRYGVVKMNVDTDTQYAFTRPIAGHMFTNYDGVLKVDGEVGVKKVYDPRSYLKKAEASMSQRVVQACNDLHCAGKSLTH
PrP 5UTR inh – inhibition of PrP 5' UTR reporter expression. cell-based PrP 5' UTR mRNA reporter, plate reader. AID 488862, 2010. 340,000 tested, 0.35% active. inhibition, % (concentration not given with the values); in the data active = inhibition above about 52%
Y pestis TopoI – Yersinia pestis topoisomerase I inhibitors, primary screen, biochemical, cleavage product accumulation, plate reader, single point | 360,000 tested, 0.064% active | Y. pestis Topo-I cleavage product accumulation | activity, % at 10 µM; in the data active = activity above about 50%, passing the limit was not always enough
Mtb hypoxia inh – PubChem AID 1159583 | M. tuberculosis hypoxia-regulated fluorescent reporter, fluorescence | fluorescence inhibition, % (no concentration beside the values) | 300,000 tested, 0.1% active; in the data active = fluorescence inhibition mostly above about 23%, no sharp cut-off; inactive = mostly below about 17%
Mtb FBA confirm – M. tuberculosis aldolase blockers, biochemical, fluorescence, strain H37Rv, confirmation | shares compounds with FBA Mtb inh | purified M. tuberculosis FBA, fluorescence read-out | AID 651616, 2012 | 5,600 tested, 78% active | inhibition, % at 1 µM
GDH-TPI counter-2 – GDH-TPI coupling enzyme inhibitors, artefact control for M. tuberculosis FBA inhibitor project, biochemical, fluorescence, high throughput. inhibition, % at 1 µM. 5,600 tested, 81% active. GDH-TPI coupled enzyme counterscreen. shares compounds with FBA Mtb inh; in the data active = inhibition above about 10%
GDH-TPI DR – GDH-TPI coupling enzyme inhibitors, dose response, artefact control for M. tuberculosis FBA inhibitor project, biochemical, fluorescence, IC50 | 170 tested, 79% active | shares compounds with FBA Mtb inh | IC50, µM | AID 652145, 2013 | GDH-TPI coupled enzyme assay, artifact counterscreen; call rule not given here
Numbers stand for hits; n = inactive; x = not tested or not shown; + = active, no number. Cut-off read from the data, not from the text of the source, unless noted: active = inhibition above about 27%; inactive = the rest.

SMILES	PrPC TRFRET	GDH-TPI counter-1	FBA Mtb inh	PrP 5UTR inh	Y pestis TopoI	Mtb hypoxia inh	Mtb FBA confirm	GDH-TPI counter-2	others
CC(C)NC(=O)C(C#N)=Cc1ccc(N(C)C)c(Br)c1	x	x	x	x	x	n	x	x
Cn1c(/C=N/O)nc2ccccc21	n	n	52.4	n	n	x	n	10.5
Cn1c(-c2ccc(C#N)cc2)c(C#Cc2ccccc2)c2ccccc21	n	n	93	n	n	x	50	34
O=C1NC(=S)N/C1=C\c1cccnc1	n	n	n	n	n	n	x	x
CC=CC(=O)Nc1cccc(C2=NOC3(C2)CC(C(N)=O)N(C(=O)c2cc([N+](=O)[O-])cc([N+](=O)[O-])c2C)C3)c1 (stereo unspecified)	x	x	x	x	x	n	x	x
CCOc1cc2c(C#N)c(N3CCNCC3)nc(N)c2c(N)n1	n	n	40	n	n	n	151	125
CC(C)(C)OC(=O)NC(C(=O)OC(C)(C)C)c1ccc(C(F)(F)F)cc1 (stereo unspecified)	x	x	x	x	x	n	x	x
Brc1ccc(C2Nc3cccc4cccc(c34)N2)cc1	n	n	n	n	n	x	x	x
CCCN1C(=O)c2ccccc2NC1c1ccc(Cl)c(Cl)c1 (stereo unspecified)	n	n	60	n	n	n	104	107
COC(=O)C1(C)NC(=O)c2ccccc2N1 (stereo unspecified)	n	n	30	n	n	x	39	42
CCC(C)Sc1ccc(-c2nc3ccccn3c2NCc2ccccc2)cc1OC (stereo unspecified)	x	n	41	n	n	n	116	90
O=C(CNC(=O)c1ccc(F)cc1)NN=Cc1cc(Br)ccc1OCc1ccccc1	x	x	x	x	x	n	x	x
O=C(CC1CC=CCC(NC(=O)OCC2c3ccccc3-c3ccccc32)C(=O)OCC2CCCN2C1=O)NCCO (stereo unspecified)	x	x	x	x	x	n	x	x
COc1ccc(-c2nnc(-c3ccc(F)cc3)o2)cc1	n	n	n	n	n	x	x	x
Cc1cc(C(=O)NN=Cc2ccc(C)o2)c2ccccc2n1	x	x	x	x	x	n	x	x
COC(=O)C(Cc1ccccc1)NC(=O)C(CC(C)C)NC(=O)OC(C)(C)C (stereo unspecified)	n	n	n	n	n	x	x	x
COc1ccc(CCNc2cc(C)nc3c(-c4ccc(Cl)cc4)cnn23)cc1OC	n	n	34	n	n	n	42	34
Cc1c(N=Cc2c(O)n(Cc3ccccc3)c(=O)[nH]c2=O)c(=O)n(-c2ccccc2)n1C	n	n	n	n	n	n	x	x
CC(=NNC(=O)C(N)=O)c1ccc(O)cc1O	x	x	x	x	x	n	x	x
Nc1ccc(C(=O)Nc2ccc3nc(-c4ccncc4)[nH]c3c2)cc1	n	n	n	n	n	n	x	x
CC(=O)N1CCC2(CC1)CC(=O)c1cc(OCC(=O)N3CCOCC3)ccc1O2	n	n	70	n	n	n	67	67
Cc1ccc(NC(=O)CN2C(=O)S/C(=C/c3ccncc3)C2=O)cc1	n	n	n	n	n	x	x	x
COc1cc(-c2nc3ccccn3c2NCC2CCCO2)ccc1O (stereo unspecified)	n	n	n	n	n	n	x	x
Cc1cc(=O)oc2c(C)c(OCC(=O)c3ccccc3)ccc12	n	n	n	n	n	n	x	x
CN(C)C(=O)COc1ccc2c3c(c(=O)oc2c1)CCCC3	n	n	61	n	n	n	107	84
SMILES	PrPC TRFRET	GDH-TPI counter-1	FBA Mtb inh	PrP 5UTR inh	Y pestis TopoI	Mtb hypoxia inh	Mtb FBA confirm	GDH-TPI counter-2	others
COc1cc(OC)cc(-c2c(-c3cccs3)c3cc(-c4ccc5[nH]ccc5c4)ccc3n2C)c1	n	n	35	n	n	n	97	66
CC1Cc2ccccc2N1C(=O)c1cc2c(=O)n3ccccc3nc2n1C (stereo unspecified)	n	n	n	n	n	n	x	x
Nc1ncnc2oc(-c3ccco3)c(-c3ccco3)c12	n	n	31.1	n	n	n	+	142.5
CC(C)CCNC(=O)COc1ccc2c(c1)C(=O)CC(C)(C)O2	n	n	49.9	n	n	n	+	+
Cc1oc(-c2cccs2)nc1CSCC(=O)N1CCC2(CC1)OCCO2	n	n	28	n	n	+	164	144
CC(NC(=O)c1nc[nH]c1C(=O)NCC(=O)OC(C)(C)C)c1ccccc1 (stereo unspecified)	x	x	x	x	x	n	x	x
CCCc1cc(=O)oc2cc(C)cc(OC(C)C(=O)NCc3ccncc3)c12 (stereo unspecified)	n	n	58	n	n	n	+	+
CC=C(C)C(=O)OC1Cc2c(ccc3ccc(=O)oc23)OC1(C)C (stereo unspecified)	x	x	x	x	x	n	x	x
COc1ccc(C2Nc3ccccc3C(=O)N2c2ccccc2)cc1CN1CCOCC1 (stereo unspecified)	n	n	45	n	n	n	n	n
CN(C(=O)COC(=O)c1ccc(Cl)cc1N)C1CCCCC1	n	n	38.5	n	n	n	40.2	31.6
O=C(Nc1ccc(S(=O)(=O)Nc2ncccn2)cc1)c1ccccc1NS(=O)(=O)c1ccc(F)cc1	n	n	73	n	n	n	n	n
C=CCNC(=S)N=c1ccccn1C	x	x	x	x	x	n	x	x
COCCCn1c2nc3ccccc3nc2c2c(=O)n(CC3CCCO3)cnc21 (stereo unspecified)	n	n	79	n	n	x	n	n
CC(C)CC(C(=O)Oc1ccc2c3c(c(=O)oc2c1)CCC3)N1C(=O)c2ccccc2C1=O (stereo unspecified)	n	n	31	n	n	n	n	n	GDH-TPI DR=5.6
CCOC(=O)c1nc2cc3n(c(C)c-2c1C)C(C)C(CC)=C3C (stereo unspecified)	n	n	34.2	n	n	n	+	180.8
CCOc1cc(C=Nn2c(C)nc3ccccc3c2=O)ccc1O	x	x	x	x	x	n	x	x
CCCc1cc(=O)oc2cc(OCc3ccc(C(=O)O)o3)ccc12	n	n	36	n	n	n	n	n	GDH-TPI DR=4.8
COc1ccc(-c2cn3c(n2)CCC3)cc1	n	n	n	n	n	n	x	x
O=C(COC(=O)C12CC3CC(CC(Br)(C3)C1)C2)Nc1cccnc1Cl	n	n	32	n	n	n	59	49
Cc1cc(NC2CCCC2)n2ncc(-c3ccccc3)c2n1	n	n	n	n	n	n	x	x
